# Measured values: PubChem BioAssay (Tox21)
# A number with no mark means an inactive call. Records with an inconclusive call do not appear. Activity calls are given as the source filed them. Calls come from the whole dose curve.
# Target: Acetylcholinesterase (Homo sapiens) (UniProt P22303)
# Test: Acetylcholinesterase (AChE) small molecule antagonists: colormetric cell-based qHTS assay (AID 1347395); note: nearly all actives have a fitted effect of over 30% in size
# Details: SH-SY5Y cells AChE activity, colorimetric (Ellman); series mostly up to 115 µM; activity, negative = inhibition: at the top concentration
# Outline: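 Quantitative HTS in attached SH-SY5Y cells: 30 min compound exposure, then 90 min with acetylthiocholine and DTNB at 37 C; colour from thiocholine reports AChE activity.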
# % is set by controls: 0 for no effect and ±100 for the full control effect; potency is the fitted concentration of half-maximal effect.
# Chain of Acetylcholinesterase (Homo sapiens) (P22303 whole entry, looked up): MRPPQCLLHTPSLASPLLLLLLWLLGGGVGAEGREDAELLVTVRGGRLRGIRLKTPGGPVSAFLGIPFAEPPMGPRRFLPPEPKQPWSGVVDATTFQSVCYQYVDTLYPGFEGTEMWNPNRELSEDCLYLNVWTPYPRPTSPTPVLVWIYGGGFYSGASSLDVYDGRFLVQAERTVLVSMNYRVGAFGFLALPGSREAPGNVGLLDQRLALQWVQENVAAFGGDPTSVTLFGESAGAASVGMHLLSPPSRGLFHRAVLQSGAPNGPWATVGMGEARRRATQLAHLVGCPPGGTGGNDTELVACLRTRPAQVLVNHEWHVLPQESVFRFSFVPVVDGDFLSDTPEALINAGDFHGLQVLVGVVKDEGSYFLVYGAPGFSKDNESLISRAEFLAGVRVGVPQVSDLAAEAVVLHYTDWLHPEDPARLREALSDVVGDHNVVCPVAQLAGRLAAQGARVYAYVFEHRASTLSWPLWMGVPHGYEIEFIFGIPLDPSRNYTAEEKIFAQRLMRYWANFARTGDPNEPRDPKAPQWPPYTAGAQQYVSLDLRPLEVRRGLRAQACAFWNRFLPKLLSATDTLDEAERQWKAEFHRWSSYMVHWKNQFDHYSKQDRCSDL
SMILES,"activity, negative = inhibition",Potency,outcome
CCN1CCN(C(=O)N[C@@H](C(=O)N[C@@H]2C(=O)N3C(C(=O)O)=C(CSc4nnnn4C)CS[C@H]23)c2ccc(O)cc2)C(=O)C1=O,-9.7% [at 52.9 µM],,
CC[N+](C)(CC)CCOC(=O)C1c2ccccc2Oc2ccccc21,1.69% [at 52.9 µM],,
Cc1ccc(O)c(N)c1,-0.205%,,
O=C(Cl)c1cc(C(=O)Cl)cc(C(=O)Cl)c1,-3.59%,,
C(/C=C/C=C/Nc1ccccc1)=Nc1ccccc1,,35.6 µM (active),
CCCC(C(=O)OCCN(CC)CC)(c1ccccc1)c1ccccc1,0.337% [at 52.9 µM],,
CCC(=O)Oc1ccc2c(c1)CC[C@@H]1[C@@H]2CC[C@@]2(C)[C@H]1C[C@@H](OC(=O)CC)[C@@H]2OC(=O)CC,1.67% [at 52.9 µM],,
CCCOC(C(=O)OC1CCN(C)CC1)(c1ccccc1)c1ccccc1,1.27% [at 52.9 µM],,
O=S(=O)(O)c1cc(S(=O)(=O)O)c2ccc3c(S(=O)(=O)O)cc(S(=O)(=O)O)c4ccc1c2c43,-7.76% [at 23.6 µM],,
N#Cc1ccc(C/C(=N/NC(=O)Nc2ccc(OC(F)(F)F)cc2)c2cccc(C(F)(F)F)c2)cc1,-4.21%,,
O=C(Nc1ccc2c(O)c(N=Nc3ccc(N=Nc4ccc(S(=O)(=O)O)cc4)cc3)c(S(=O)(=O)O)cc2c1)c1ccccc1,7.29%,,
CCO[C@H](Cc1ccc(OCCc2ccc(OS(C)(=O)=O)cc2)cc1)C(=O)O,-1.23% [at 52.9 µM],,
CCCCNCCCC,2.67%,,
CN(C)CCOc1ccccc1Cc1ccccc1,-2.25% [at 52.9 µM],,
CC1=C(C)C(=O)C(CCCCC#CCCCC#CCO)=C(C)C1=O,1.35% [at 52.9 µM],,
CC(=O)OCC(=O)[C@@]1(O)CC[C@H]2[C@@H]3CCC4=CC(=O)C=C[C@]4(C)[C@@]3(F)[C@@H](O)C[C@@]21C,3.31% [at 52.9 µM],,
CN(C)[C@@H](CCOc1cccc2ccccc12)c1ccccc1,-1.93% [at 52.9 µM],,
CSc1ccc(Oc2ccc(S(N)(=O)=O)cc2CN(C)C)cc1C,-6.97%,,
CCN(CC)CCOC(=O)C(Cc1cccc2ccccc12)CC1CCCO1 (stereo not given),2.82% [at 52.9 µM],,
O=[N+]([O-])C1(Br)COCOC1,-7.15%,,

SMILES,"activity, negative = inhibition",Potency,outcome
Cc1ccc(O)c(O)c1,0.764%,,
CC(C)NCC(O)c1ccc2ccccc2c1 (stereo not given),0.438% [at 52.9 µM],,
O=[N+]([O-])c1ccc(O/N=C/c2cc(Br)c(O)c(Br)c2)c([N+](=O)[O-])c1,-0.273%,,
CC(C)COCC(CN(Cc1ccccc1)c1ccccc1)N1CCCC1 (stereo not given),4.54% [at 52.9 µM],,
CC(C)(Cc1c[nH]c2ccccc12)NCC(O)COc1ccccc1C#N (stereo not given),-4.96% [at 52.9 µM],,
CCO[C@@H]1O[C@H](C(COCc2ccccc2)OCc2ccccc2)[C@H](OCc2ccccc2)[C@H]1O (stereo not given in full),0.589% [at 52.9 µM],,
Cc1nc(-c2ccc(OCC(C)C)c(C#N)c2)sc1C(=O)O,,27.5 µM (active),
COc1cc(S(=O)(=O)O)c(C)cc1N=Nc1c(O)ccc2cc(S(=O)(=O)O)ccc12,6.62%,,
CNC(=O)c1ccccc1Sc1ccc2c(/C=C/c3ccccn3)n[nH]c2c1,-4.54% [at 52.9 µM],,
CN(C[C@@H](CC[N+]12CCC(C3CCCCC3)(CC1)CC2)c1ccc(Cl)c(Cl)c1)C(=O)c1cc(C(F)(F)F)cc(C(F)(F)F)c1,,,inactive
CCOC(=O)COc1ccc2c(c1)CC(NCC(O)c1cccc(Cl)c1)CC2 (stereo not given),-9.58%,,
CC(C)(COC(=O)c1ccccc1)COC(=O)c1ccccc1,-1.33%,,
N#CSc1ccc(N)c([N+](=O)[O-])c1,1.45%,,
CNC(=O)c1cnn(-c2nc(N)c3ncn([C@@H]4O[C@H](CO)[C@@H](O)[C@H]4O)c3n2)c1,2.03% [at 52.9 µM],,
CC1(C)S[C@@H]2[C@H](N=CN3CCCCCC3)C(=O)N2[C@H]1C(=O)O,-3.21% [at 52.9 µM],,
CC1(C)CCC(C)(C)c2cc(NC(=O)c3ccc(C(=O)O)cc3)ccc21,2.85% [at 52.9 µM],,
Cc1ccsc1/C=C/C1=NCCCN1C,,17.4 µM (active),
CN1CCN(Cc2cc(-c3ccc4[nH]c(=O)oc4c3)co2)[C@@H](c2ccc(F)cc2)C1,-9.74%,,
CC(=O)Nc1ccc(S(=O)(=O)Nc2cc(C)on2)cc1,1.02% [at 52.9 µM],,
Oc1cc2ccccc2c2ccccc12,-12%,,

# Target: Acetylcholinesterase (Homo sapiens) (UniProt P22303)
# Test: Acetylcholinesterase (AChE) small molecule antagonists: enzyme-based qHTS assay (AID 1347397); note: nearly all actives have a fitted effect of over 55% in size
# Details: Potency: AChE enzyme activity inhibition; outcome: AChE enzyme activity inhibition; series mostly up to 115 µM; activity change, negative = inhibition: at the top concentration
# Outline: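 Recombinant human AChE, dispensed at 50 mU/mL, was preincubated with Tox21 10K compounds or DMSO vehicle for 30 min at room temperature. DTNB plus acetylthiocholine was then added, and thiocholine was measured colorimetrically after a further 10 min.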
SMILES,"activity change, negative = inhibition",Potency
CCN1CCN(C(=O)N[C@@H](C(=O)N[C@@H]2C(=O)N3C(C(=O)O)=C(CSc4nnnn4C)CS[C@H]23)c2ccc(O)cc2)C(=O)C1=O,0.162% [at 53 µM],
CC[N+](C)(CC)CCOC(=O)C1c2ccccc2Oc2ccccc21,0.451% [at 53 µM],
Cc1ccc(O)c(N)c1,0.273%,
O=C(Cl)c1cc(C(=O)Cl)cc(C(=O)Cl)c1,-0.129%,
C(/C=C/C=C/Nc1ccccc1)=Nc1ccccc1,-8.38%,
CCCC(C(=O)OCCN(CC)CC)(c1ccccc1)c1ccccc1,0.499% [at 53 µM],
CCC(=O)Oc1ccc2c(c1)CC[C@@H]1[C@@H]2CC[C@@]2(C)[C@H]1C[C@@H](OC(=O)CC)[C@@H]2OC(=O)CC,0.399% [at 53 µM],
CCCOC(C(=O)OC1CCN(C)CC1)(c1ccccc1)c1ccccc1,0.532% [at 53 µM],
O=S(=O)(O)c1cc(S(=O)(=O)O)c2ccc3c(S(=O)(=O)O)cc(S(=O)(=O)O)c4ccc1c2c43,-5.03% [at 23.6 µM],
N#Cc1ccc(C/C(=N/NC(=O)Nc2ccc(OC(F)(F)F)cc2)c2cccc(C(F)(F)F)c2)cc1,-6.26%,
O=C(Nc1ccc2c(O)c(N=Nc3ccc(N=Nc4ccc(S(=O)(=O)O)cc4)cc3)c(S(=O)(=O)O)cc2c1)c1ccccc1,24%,
CCO[C@H](Cc1ccc(OCCc2ccc(OS(C)(=O)=O)cc2)cc1)C(=O)O,-0.81% [at 53 µM],
CCCCNCCCC,0.261%,
CN(C)CCOc1ccccc1Cc1ccccc1,-0.277% [at 53 µM],
CC1=C(C)C(=O)C(CCCCC#CCCCC#CCO)=C(C)C1=O,-0.382% [at 53 µM],
CC(=O)OCC(=O)[C@@]1(O)CC[C@H]2[C@@H]3CCC4=CC(=O)C=C[C@]4(C)[C@@]3(F)[C@@H](O)C[C@@]21C,-0.548% [at 53 µM],
CN(C)[C@@H](CCOc1cccc2ccccc12)c1ccccc1,-0.54% [at 53 µM],
CSc1ccc(Oc2ccc(S(N)(=O)=O)cc2CN(C)C)cc1C,0.657%,
CCN(CC)CCOC(=O)C(Cc1cccc2ccccc12)CC1CCCO1 (stereo not given),1.52% [at 53 µM],
O=[N+]([O-])C1(Br)COCOC1,-12.6%,

SMILES,"activity change, negative = inhibition",Potency
Cc1ccc(O)c(O)c1,1.06%,
CC(C)NCC(O)c1ccc2ccccc2c1 (stereo not given),-0.566% [at 53 µM],
O=[N+]([O-])c1ccc(O/N=C/c2cc(Br)c(O)c(Br)c2)c([N+](=O)[O-])c1,17.1%,
CC(C)COCC(CN(Cc1ccccc1)c1ccccc1)N1CCCC1 (stereo not given),1.62% [at 53 µM],
CC(C)(Cc1c[nH]c2ccccc12)NCC(O)COc1ccccc1C#N (stereo not given),0.227% [at 53 µM],
CCO[C@@H]1O[C@H](C(COCc2ccccc2)OCc2ccccc2)[C@H](OCc2ccccc2)[C@H]1O (stereo not given in full),0.531% [at 53 µM],
Cc1nc(-c2ccc(OCC(C)C)c(C#N)c2)sc1C(=O)O,-2.56% [at 53 µM],
COc1cc(S(=O)(=O)O)c(C)cc1N=Nc1c(O)ccc2cc(S(=O)(=O)O)ccc12,12.4%,
CNC(=O)c1ccccc1Sc1ccc2c(/C=C/c3ccccn3)n[nH]c2c1,2.01% [at 53 µM],
CN(C[C@@H](CC[N+]12CCC(C3CCCCC3)(CC1)CC2)c1ccc(Cl)c(Cl)c1)C(=O)c1cc(C(F)(F)F)cc(C(F)(F)F)c1,,7.96 µM (active)
CCOC(=O)COc1ccc2c(c1)CC(NCC(O)c1cccc(Cl)c1)CC2 (stereo not given),-10.7%,
CC(C)(COC(=O)c1ccccc1)COC(=O)c1ccccc1,-0.516%,
N#CSc1ccc(N)c([N+](=O)[O-])c1,4.76%,
CNC(=O)c1cnn(-c2nc(N)c3ncn([C@@H]4O[C@H](CO)[C@@H](O)[C@H]4O)c3n2)c1,-1.95% [at 53 µM],
CC1(C)S[C@@H]2[C@H](N=CN3CCCCCC3)C(=O)N2[C@H]1C(=O)O,-1.08% [at 53 µM],
CC1(C)CCC(C)(C)c2cc(NC(=O)c3ccc(C(=O)O)cc3)ccc21,0.675% [at 53 µM],
Cc1ccsc1/C=C/C1=NCCCN1C,-25% [at 53 µM],
CN1CCN(Cc2cc(-c3ccc4[nH]c(=O)oc4c3)co2)[C@@H](c2ccc(F)cc2)C1,-1.07%,
CC(=O)Nc1ccc(S(=O)(=O)Nc2cc(C)on2)cc1,-0.122% [at 53 µM],
Oc1cc2ccccc2c2ccccc12,-0.132%,
